Data reported in PubChem BioAssay AID1508600 (Functional Genomics Laboratory (NCATS/FGL), 2020).
The campaign covered roughly 53,000 sequences. About 3,700 (7%) were called active.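 Rule for the calls: active = gene knockdowns whose robust z-score for IL-1 alpha signal is at least 2 or at most -2, so actives lie on both sides; inactive = the rest.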 Many of the other results were omitted from the sample, so actives are more common in it than they were.

Test: Components of the Cytosolic LPS Sensing Pathway: Gene Identification via Genome-wide siRNA Screen;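 note: robust z of the log signal after scaling to non-targeting control siRNA wells of the plate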
Conditions: RAW264.7 macrophages, IL-1a HTRF, actives lie on both sides, screened at 100 nM (by protocol), cells primed 5 h with Pam3CSK4 first
Outline: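 Cells (RAW264.7, 1×10^4 per well) were transfected with siRNA at 100 nM and cultured 48h at 37 degrees C. Pam3CSK4 was added for 5 hours; LipidA transfection followed for 24 hour. IL-1a was then measured by HTRF.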

| Sequence | z-score |
| --- | --- |
| GGUCUUCAACAACAUUAUCTT against Hid1 | 1 (inactive) |
| CCCAGGUCCUACCUUCUUUTT against Ppcdc | -2.1 (active) |
| GCCACUCAUAUUGAUCCAUTT against Prss34 | -2.31 (active) |
| GGAAUGCAUGAUGAUGUCATT against Prl7a2 | -0.783 (inactive) |
| GGCAAAGUAUAAAGAAGUATT against Gkap1 | 2.23 (active) |
| GGAGGAAUUUCAAAUACUATT against A530032D15Rik | 0.853 (inactive) |
| GGGAAGAAAAUGAAAGGUUTT against Cdk5rap2 | -1.14 (inactive) |
| GGACAAACUCCGAGACUCCTT against Utf1 | -0.339 (inactive) |
| GGAGAUAUCCAUCAAUAGUTT against Nbr1 | 0.874 (inactive) |
| GGAUCUGUGAGUUUGUAGCTT against D930030D11Rik | 0.585 (inactive) |
| GGUCUCCUCCAAGAUGAUGTT against Mettl3 | -1.01 (inactive) |
| GCGGAAGUCGACCUUUGAUTT against Cd164 | -0.238 (inactive) |
| GGAGAUAAAGUCUUAUCACTT against Misp | -2.05 (active) |
| GGAUGUGUUACUUACCAAATT against Map4 | 0.607 (inactive) |
| GCAGAUCAAAUUUAGCUGATT against Wwc2 | 0.266 (inactive) |
| GCCACUGUACCUUAUUGGUTT against Msrb1 | 0.331 (inactive) |
| CCAAGUCGUAAUCUAGAAGTT against Scn7a | 0.191 (inactive) |
| GGACUUCUCCUUUAAUAAUTT against Cox7a2l | -0.494 (inactive) |
| GGUCAAGACGGUCUACCGATT against Rab3d | -0.571 (inactive) |
| GGACUUUCUCUAGGAUCCATT against Slamf8 | -0.705 (inactive) |
| GGAGGAACAAUCAUCUAUATT against Ripk2 | 1.1 (inactive) |
| GCAAUUAUAACUUAGAAGGTT against Eml3 | 0.149 (inactive) |
| GCAACUCUGAGGUUGCUAGTT against Pgam1 | -0.12 (inactive) |

| Sequence | z-score |
| --- | --- |
| CCUUAAGGAACUAGGAUUCTT against Lgr5 | 1.05 (inactive) |
| GGUGAGAAGACCAUUGAUUTT against Insr | 0.459 (inactive) |
| CCAGUAAAAAUUGAAGGCUTT against Capza2 | 0.565 (inactive) |
| GGGUCAUUUCCUAUGCAGGTT against Olfr866 | -1.24 (inactive) |
| GCACCGAGUGGAAUAAUCATT against Lrp12 | 3.44 (active) |
| GGCUUGAUCAUGACUUAAATT against Armc8 | 0.638 (inactive) |
| GGUUAAUAAUGCGACAGCATT against Rbfox1 | 0.00257 (inactive) |
| GGCCCUUCUGGACUAUCAUTT against Ccdc83 | 3.39 (active) |
| GCUUGUAUUGCUUGUCUUUTT against Olfr172 | 1.89 (inactive) |
| CGAUCGUAUUCAAUGGAAATT against Rims2 | -0.998 (inactive) |
| GGCUCAAGACUUAAAUUCATT against Olfr1100 | 0.437 (inactive) |
| CCAUUUAUGGAAUACACCUTT against Tmem150b | 0.0118 (inactive) |
| GGUUUUAUCAGAAUGUCAGTT against Atpaf2 | 0.464 (inactive) |
| GGAAACUGAAAAACAGAGUTT against Xbp1 | -0.957 (inactive) |
| GGAUGCGCUGAUAUCAGUATT against Olfr370 | 1.3 (inactive) |
| GGUAUUUCUUUGUGGUGCUTT against Ptch2 | 1.45 (inactive) |
| GGGUUUGAACUGGUGAUUGTT against Cenpp | -0.525 (inactive) |
| GCACCAAACCAAUAUUAGUTT against Epb41l3 | 1.13 (inactive) |
| GGUUUUUGUGGAAAUGUGGTT against Smpd4 | -2.58 (active) |
| GGUUUCACAUUCAUCAACUTT against Ccdc14 | -1.02 (inactive) |
| GGCUAUGUCUGUUUCCUUUTT against Defa-rs10 | 0.963 (inactive) |
| GCAUCCUGAUCACUUAACATT against Cep170 | -0.732 (inactive) |
| GCUAAUUCAUGAAUUGAUGTT against Ofd1 | 1.01 (inactive) |

| Sequence | z-score |
| --- | --- |
| GCAGGUCUUACCAGAUCGATT against Thap3 | -0.765 (inactive) |
| GCUAUUGGGUAAUUUGCUUTT against Slco4a1 | 0.436 (inactive) |
| GGAUCUUUGCUACAAAAACTT against Fhl5 | 0.48 (inactive) |
| GCAACUAUACUGGACAAUUTT against Olfr328 | -1.19 (inactive) |
| GUCGCAUCUCCAAAAAUGGTT against Olfr340 | -1.46 (inactive) |
| GGAAGACCUUGAAUUCCAGTT against Tspan31 | 2.87 (active) |
| GUUCUUAUAUAGGAUUGUGTT against Xkr9 | -0.782 (inactive) |
| CGUAGCUGUAAUUCUUCAGTT against Pcdhgb2 | 2.02 (active) |
| GGAUGUUACGAAGAAGAUUTT against Ash1l | -0.664 (inactive) |
| GCUUUUCAUAUCUCUUGCATT against Olfr1385 | 0.408 (inactive) |
| GGGAGUGCCUUUAAAACACTT against Satb1 | 0.882 (inactive) |
| GGAGGAAACACAUCAUUUGTT against Tmem131 | 1.15 (inactive) |
| GGGACAAGGACUUUAAAAATT against Scamp2 | 0.566 (inactive) |
| GCUCAGUACCGCACAACCATT against Dus3l | -0.827 (inactive) |
| GGAAAUCAAAGAGAAAGUUTT against Rassf3 | -0.748 (inactive) |
| GCUUGGGUCAUAGGGAUGATT against Olfr1288 | -0.371 (inactive) |
| GGAUAUUUGGAGGACAACCTT against C1s1 | 0.0678 (inactive) |
| GGGCAAAUGUAAAAAGACUTT against Fst | 1.28 (inactive) |
| GGCAGAUUCAGAAUUGUCUTT against Il17a | -2.58 (active) |
| GGUAGAAAACAUAAAUGGUTT against Sec16a | 1.71 (inactive) |
| AAGCUUCAACAUCAGUUUGTT against Olfr1392 | -1.54 (inactive) |
| GCAGUUGUCACUGGCAAGUTT against Aqp2 | 2.21 (active) |
| GGAAGAGAAGCUGAACAAGTT against Gja1 | 2.53 (active) |
